Screening results from PubChem BioAssay.
CtBP-E1A blk: blocks the CtBP interaction with E1A; AlphaScreen GST-E1A/His-CtBP binding, 1536-well; hits give low values; actives 0.49% (n = 340,000); activity change, % (concentration not given with the values); in the data active = activity change below about -65%; inconclusive = mostly about -30% to -63%; note: % is set by controls: 0 for no effect and ±100 for the full control effect
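GST-E1A and His-tagged CtBP (125 nM each as 5X stock) were preincubated with pin-transferred compound for 2 h at 37 °C in the dark, then glutathione donor and nickel acceptor beads were added for 1 h before AlphaScreen reading.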
TDP1 inh: TDP1 (human) enzyme inhibition; recombinant TDP1, AlphaScreen DNA substrate cleavage; Potency, µM (doses to about 130 µM), for inactives: at the highest dose activity change, negative = inhibition, usual class: inhibitors; actives 0.28% (n = 350,000); AID 485290; note: potency is the fitted concentration of half-maximal effect; % is set by controls: 0 for no effect and ±100 for the full control effect; nearly all actives have a fitted effect of over 40% in size
Target sequence (Q9NUW8 whole entry, looked up): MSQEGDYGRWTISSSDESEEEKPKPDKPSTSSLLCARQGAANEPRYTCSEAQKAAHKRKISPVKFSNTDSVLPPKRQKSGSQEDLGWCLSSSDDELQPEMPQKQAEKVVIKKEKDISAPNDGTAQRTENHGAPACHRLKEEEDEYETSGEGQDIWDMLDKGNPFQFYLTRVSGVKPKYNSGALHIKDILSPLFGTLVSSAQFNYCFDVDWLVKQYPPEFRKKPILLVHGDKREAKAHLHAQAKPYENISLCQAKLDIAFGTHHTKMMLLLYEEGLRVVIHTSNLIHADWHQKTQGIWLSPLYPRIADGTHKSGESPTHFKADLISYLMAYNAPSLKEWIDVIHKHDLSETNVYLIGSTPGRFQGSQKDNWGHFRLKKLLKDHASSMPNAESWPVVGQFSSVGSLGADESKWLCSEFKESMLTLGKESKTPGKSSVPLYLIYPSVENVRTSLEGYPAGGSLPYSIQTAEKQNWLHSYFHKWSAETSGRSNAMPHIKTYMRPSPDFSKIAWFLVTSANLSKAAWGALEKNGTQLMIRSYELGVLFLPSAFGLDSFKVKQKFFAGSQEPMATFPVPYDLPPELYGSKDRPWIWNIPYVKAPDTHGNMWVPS
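E. coli-derived human Tdp1, 1 nM final. Cpd preinc 15 min RT; substrate 15 nM final, 5 min RT; AS bead mix 10 ug/ml final, 10 min RT. Signal loss = tyrosine-FITC cleavage. No-enzyme wells = max signal.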
JMJD2A Tudor: inhibitors of human JMJD2A Tudor domain; O75164; AlphaScreen JMJD2A-Tudor / H3K4me3 peptide binding; Potency, µM (top dose mostly 114 µM), for the others: top-dose activity change, negative = inhibition, hits mostly inhibitors; actives 4.4% (n = 390,000); note: potency is the fitted concentration of half-maximal effect; % is set by controls: 0 for no effect and ±100 for the full control effect; nearly all actives have a fitted effect of over 50% in size
Six1-Eya2 inh: Six1/Eya2 interaction inhibition | Q15475+O00167 | AlphaScreen GST-Six1/His-Eya2 binding, biochemical; hits give low values | activity change, % (test concentration not listed) | actives 0.56% (n = 360,000) | AID 651725; in the data active = activity change below about -65%; inconclusive = mostly about -30% to -63%; note: % is set by controls: 0 for no effect and ±100 for the full control effect
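AlphaScreen luminescence read after one hour at 37 °C in darkness. Pin-transferred compounds met GST-Six1 and His-Eya2 protein (5X stock 250 nM/500 nM) plus glutathione donor and Ni-chelate acceptor beads (5X, 50 ug/mL).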
HP1b chromo inh: inhibitors of HP1-beta chromodomain binding to methylated histone tails | AlphaScreen HP1-beta / biotin-H3K9me3 peptide binding | Potency, µM (highest dose often 114 µM), without a hit: at the highest dose activity change, negative = inhibition, usual class: inhibitors | actives 0.56% (n = 390,000); note: potency is the fitted concentration of half-maximal effect; nearly all actives have a fitted effect of over 70% in size
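HP1-beta protein (50 nM final) preincubated 30 min at room temperature with biotinylated H3(1-18)K9me3 peptide (50 nM) in PBS pH 7.4, 0.01% Tween-20, then compound added for 30 min. AlphaScreen streptavidin donor/nickel chelate acceptor beads (10 ug/mL final), 30 min dark, luminescence read.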
BAZ2B inh: BAZ2B (human) inhibition; AID 504333; Q9UIF8; AlphaScreen BAZ2B-H3K14Ac peptide displacement; Potency, µM (series often up to 114 µM), inactives show at the highest dose activity change, negative = inhibition, hits mostly inhibitors; actives 4.4% (n = 360,000); note: potency is the fitted concentration of half-maximal effect; % is set by controls: 0 for no effect and ±100 for the full control effect; nearly all actives have a fitted effect of over 60% in size
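Protein-peptide AlphaScreen: BAZ2B 50 nM, b-H3K14Ac 50 nM, 1x PBS pH 7.4 + 0.01% Tween-20. Preincubation 30 min RT; cpd 30 min RT (top 110 uM); beads 20 min RT, light-protected.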
Starred values were filed as active, the others as inactive; ? = inconclusive; · = no result given; [ ] = another dose, or the depositor's remark. An excerpt weighted towards active compounds, which were near 5.3% of everything screened. Unless noted, calls come from the whole dose curve; as a rule, active = well fitted inhibition curve with a large enough effect; inconclusive = small, poorly fitted or top-dose-only effect; inactive = no such curve, though single readings can be large or run the other way.

SMILES	CtBP-E1A blk	TDP1 inh	JMJD2A Tudor	Six1-Eya2 inh	HP1b chromo inh	BAZ2B inh
Cc1oc(C)c2c(=O)cc(-c3ccc4c(c3)OCO4)cc(OC(=O)c3ccccc3Br)c12	·	6.1%	?	·	-16.2%	?
NS(=O)(=O)c1ccc(N=Nc2c(O)c(C(=O)O)cc3ccccc23)cc1	·	2.5%	?	-20.2	?	39.8µM*
CCN1CCN(Cc2ccc(NC(=O)c3ccc(C)c(NC(=O)C(=O)c4c[nH]c5ccccc45)c3)cc2C(F)(F)F)CC1	-4.8	8.3%	39.8µM*	-13.9	?	12.6µM*
Cc1ccccc1NC(=O)c1nc(S(C)(=O)=O)ncc1N(Cc1ccco1)Cc1sccc1C	·	2.6%	-24.5%	·	14.9%	-24.9%
CCc1ccc(NC(=O)CCS(=O)(=O)c2ccc3c(c2)oc(=O)n3C)cc1	·	-7.4%	-8.1%	·	14.1%	7.0%[57.1 µM]
O=C(OCc1cc(=O)n2ccsc2n1)c1ccccc1NCCO	7.5	44.7µM*	?	-10.4	-8.5%	·
COC(=O)c1ccc(C(/C=C/[C@@H](C)C(=O)N[C@H](C)CO)NC(=O)OCc2ccccc2)cc1 (stereo partly specified)	·	5.1%	·	·	·	·
Cc1ccc(O)c(C(CC(=O)NCC2(c3ccccc3)CCCC2)c2ccccc2)c1 (stereo unspecified)	·	5.3%	-22.3%	·	-4.4%	-22.3%
CCN(CC)S(=O)(=O)c1ccc2c(c1)N(CC(=O)NCCCN1CCN(c3cc(C)ccc3C)CC1)C(=O)CO2	·	3.8%	-22.4%	·	26.3%	-15.6%
C#C[C@]1(O)CC[C@@H]2[C@H]3CCC4=Cc5oncc5C[C@]4(C)[C@@H]3CC[C@@]21C	·	13.8%[21 µM]	·	·	·	·
Cc1cc(O)c(C=Nc2ccc(Cl)cn2)c(=O)o1	-0.5	-7.8%	31.6µM*	0.3	7.1%	?
CCCCCCC1Cc2cc(OC)c(OC)cc2C(C(C(=O)OCC)C(=O)OCC)O1 (stereo unspecified)	·	7.9%[21 µM]	·	·	·	·
COc1ccccc1-n1cnc2c(c1=O)c1nc3ccccc3nc1n2-c1ccc(C)c(C)c1	·	-7.7%	-30.3%	5.6	38.8%	56.2µM*
CCOC(=O)c1c(/N=C/c2cccc([N+](=O)[O-])c2O)sc(C)c1C	-6.4	0.0%	50.1µM*	-15.5	44.7µM*	44.7µM*
CCOc1ccccc1NC(=O)Cn1ccn(Cc2ccc(C)cc2)c(=O)c1=O	·	0.0%	-25.7%	·	-2.1%	-32.4%
COc1ccc(C2CC(=O)C(CS(=O)(=O)c3ccccc3)C(=O)C2)cc1 (stereo unspecified)	·	0.0%	-3.8%[11.4 µM]	9.1	-9.5%	14.5%
Cc1[nH]c2c(ccc3cccnc32)c1C	-23.5	7.0%	44.7µM*	-23.4	?	35.5µM*
O=C1CCCN2N=C(SCC(=O)Nc3ccc([N+](=O)[O-])cc3)SC2=N1	11.3	9.2%	56.2µM*	-0.3	1.1%	-6.3%
Cc1ccc(C(=O)N[C@@H](C)CN2C3=NC[C@H](C(C)C)N3C[C@H]2Cc2ccc(O)cc2)cc1Br	-2.8	7.7%	79.4µM*	-1.7	-8.2%	-35.1%
COc1cccc([C@@H]2Oc3ccc(OC)cc3/C(=N/OC[C@@H](C)[C@H](OCc3ccccc3)C(C)C)[C@@H]2O)c1	·	4.8%[21 µM]	·	·	·	·
CCOC(=O)N1CCC(N2Cc3cccc(C(=O)NCc4ccc5c(c4)OCO5)c3C2=O)CC1	4.1	50.1µM*	-35.2%	13.8	4.1%	?
CN(C)CCNC(=O)C(=O)C1C(=O)Nc2ccccc21 (stereo unspecified)	·	0.0%	·	·	·	-10.0%
C/C=C/c1ccc(OCCCCOc2c(OC)cccc2OC)c(OC)c1	34.6	0.0%	29.5%	5.4	129.2%	41.7%
CCOC(=O)c1c(-c2ccc(F)cc2)csc1NC(=O)CCN1CCOCC1	-2.4	·	1.78µM*	-8.5	?	39.8µM*
COc1cc(/C=C2\SC(=S)N(Nc3ccccc3)C2=O)cc(OC)c1OC	-11.9	9.3%	?	-15.0	?	22.4µM*
SMILES	CtBP-E1A blk	TDP1 inh	JMJD2A Tudor	Six1-Eya2 inh	HP1b chromo inh	BAZ2B inh
O=C(c1ccco1)N1CCN(Cc2ccc(F)cc2Cl)CC1	-2.1	·	-12.4%	6.9	35.7%	-36.8%
COc1ccc(NC(=O)C(CC(C)C)NS(=O)(=O)c2ccc3c(c2)oc(=O)n3C)cc1Cl (stereo unspecified)	·	0.0%	-16.8%	·	14.3%	-3.7%
OC[C@@H](O)[C@H](O)C(/C=N/Nc1ccccc1)=N\Nc1ccccc1	-7.8	·	79.4µM*	-4.3	?	?
Nc1ccc2c(c1)OC1(CCCC1)O2	-29.1	6.7%	44.7µM*	-21.4	-38.7%	39.8µM*
Cc1ccc2[nH]c3c(=O)n(Cc4ccncc4)cnc3c2c1	-0.3	2.3%	-10.5%	-3.1	32.4%	50.1µM*
CC(C)C(=O)Nc1cccc2nsnc12	6.5	5.8%	-11.5%	1.4	31.6%	1.8%
O=C(O)c1ccc(Nc2nc(-c3ccccc3)nc3ccccc23)cc1	·	·	39.8µM*	?	31.3%	4.6%
COc1cc(CNc2ccc(O)cc2)cc(Br)c1OCc1ccccc1F	-16.3	-1.8%	?	19.5	?	?
Cc1cccc(OCC(=O)Nc2nonc2-c2ccc(Br)cc2)c1C	·	11.4%	-20.9%	·	34.0%	0.6%
COc1ccc(Cn2ccnc2)cc1[N+](=O)[O-]	0.6	5.5%	-11.4%	9.7	9.1%	-21.9%
Cc1ccc(S[C@@H](CCN2CC[C@H](NC(=O)OCc3ccccc3)CCC2=O)c2ccccc2)cc1	·	·	25.1µM*	-4.9	29.6%	-7.8%
O=C(COC(=O)c1ccc(O)cc1)Nc1ncc(Cl)cc1Cl	0.6	3.7%	-7.5%	-8.4	27.1%	79.4µM*
c1cncc(CNCc2ccco2)c1	8.0	·	-13.7%	5.8	7.4%	70.8µM*
O=C(COc1ccccc1F)Nc1nnc(SCc2cc(=O)n3ccccc3n2)s1	·	0.0%	-11.4%	·	17.6%[57 µM]	-0.6%
Cc1cc(=O)n(C)c(=O)n1CCCCCN1CCCC1	7.1	-2.1%	2.51µM*	6.3	?	50.1µM*
Cn1cccc1/C=C1/SC(=S)N(CC(=O)O)C1=O	-9.1	-8.1%	-23.6%	-17.8	8.7%	-33.1%
CCOc1ccc(S(=O)(=O)Nc2cc(Cl)ccc2OC)c2cccnc12	·	1.9%	-34.0%	·	15.0%	?
